Source: PubChem BioAssay
SARS PLpro yeast: qHTS of Yeast-based Assay for SARS-CoV PLP; AID 485353, 2010; 0.19% of 330,000 active; Potency, µM (top dose mostly 32.9 µM), most hits filed as activators; S. cerevisiae expressing SARS-CoV PLpro, growth rescue; calls by dose curve; further: nearly all actives have a fitted effect of over 55% in size
Shiga toxin inh: A qHTS for Small Molecule Inhibitors of Shiga Toxin; Vero cells, Shiga toxin protein synthesis inhibition reporter; inhibition, % at 38.7 µM; 9.2% of 290,000 active; AID 2315, 2010; in the data active means inhibition mostly above about 28%, no sharp cut-off; inactive means mostly below about 43%
CHX counter: Cycloheximide Counterscreen for Small Molecule Inhibitors of Shiga Toxin; AID 2314, 2010; cell reporter, cycloheximide protein synthesis inhibition counterscreen; 12% of 300,000 active; max response, %; in the data active means max response mostly above about 13%, no sharp cut-off; inactive means mostly below about 14%; further: read at 38.3 µM for the half of the compounds with a filed dose
Pf growth 96h: Primary qHTS for delayed death inhibitors of the malarial parasite plastid, 96 hour incubation | Potency, µM (highest dose often 28.7 µM), most hits filed as inhibitors | P. falciparum luciferase reporter growth, 96 h | 6.9% of 320,000 active
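Two parasite generations (96 h, 37 C, 5% CO2) of compound exposure in infected erythrocytes (0.05% parasitemia, 2% hematocrit). Luciferase-reporter P. falciparum; decreased luminescence indicates inhibited growth, aimed at apicoplast-acting delayed death.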
NS1 function inh: qHTS Assay for Inhibitors of Influenza NS1 Protein Function. 0.4% of 270,000 active. Potency, µM (titrated, usually from 46.1 µM). AID 2326, 2010; calls by dose curve; further: actives are rising curves; nearly all actives have a fitted effect of over 50% in size
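S. cerevisiae expressing influenza A NS1, grown in glucose, washed, then diluted 1:100 into pH 6.0 -URA galactose medium with 23 nl compound. Growth recovery read as OD600; NS1-free strain serves as control.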
Pf growth 48h: Primary qHTS for delayed death inhibitors of the malarial parasite plastid, 48 hour incubation; P. falciparum luciferase growth in erythrocytes, 48 h; Potency, µM (doses to about 28.7 µM), hits mostly inhibitors; 5.9% of 310,000 active
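Luminescence readout; reporter = integrated firefly luciferase in P. falciparum. RBC culture at 2% hematocrit, 0.1% parasitemia final, 37 C/5% CO2; decreased signal taken as growth inhibition.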
Each line names hits and unclear results; the compound was inactive in the other large screens. Only some compounds are listed: those with a hit (about 21% of all), similar ones and a draw of the others. Unless noted, the call rests on the fitted dose curve; in most records, active means well fitted inhibition curve with a large enough effect; inconclusive means small, poorly fitted or top-dose-only effect, or another doubt; inactive means no such curve, though single readings can be large or run the other way.

Cc1ccc(-c2nc3ccccc3[nH]2)cc1NC(=O)/C=C/c1ccco1	Shiga toxin inh 177, CHX counter 85, Pf growth 96h inconclusive, Pf growth 48h inconclusive
CCN(c1ccccc1)S(=O)(=O)c1cc(C(=O)Oc2ccc3c(C)cc(=O)oc3c2)ccc1C	none
CN(/N=C/c1ccc(Cl)cc1)c1ncc(Cl)cc1C(F)(F)F	CHX counter 11, Pf growth 48h inconclusive
O=C(CN1C(=O)NC2(CCCC2)C1=O)N1CCN(c2ccccc2O)CC1	none (no result: Shiga toxin inh, CHX counter, NS1 function inh)
COc1ccc(OCc2nnc(SCC(=O)Nc3ccccc3Cl)o2)cc1	none
CCOc1cc(C(=O)Nc2ccccc2F)cc(Br)c1OCC	Pf growth 96h inconclusive, Pf growth 48h inconclusive
CCC(C)NC(=O)CSC1=Nc2ccccc2C2=NC(CC(=O)NCc3ccccc3)C(=O)N12 (configuration not stated)	Pf growth 48h 9.3µM
CC(OC(=O)c1ccccc1C(=O)N(C)C1CCCCC1)C(=O)NC1(C#N)CCCCC1 (configuration not stated)	Pf growth 96h inconclusive, Pf growth 48h inconclusive (no result: Shiga toxin inh, CHX counter, NS1 function inh)
CN1C(=O)C[C@@H](C(=O)N[C@@H](Cc2cnc[nH]2)C(=O)N2CCC[C@H]2C(N)=O)NC1=O	none (no result: SARS PLpro yeast, Shiga toxin inh, CHX counter, NS1 function inh)
COc1cccc(N2CCN(C(=O)CCSCc3ccccc3F)CC2)c1	none (no result: NS1 function inh)
Oc1ccc(N=Nc2ccc3c(c2)OCCO3)c2ncccc12	Shiga toxin inh 95.3, CHX counter 47.6, Pf growth 96h 1.04µM, Pf growth 48h inconclusive
NCCCn1c(C(=O)c2cc(Cl)c(N)c(Cl)c2)c2ccc(C(F)(F)F)cc2[n+]1[O-]	Pf growth 96h inconclusive, Pf growth 48h 6.57µM (no result: Shiga toxin inh, CHX counter, NS1 function inh)
CCN1C(=O)[C@H]2[C@@H](c3ccc(-c4ccc(OC)cc4)c(OC)c3)N[C@@](CC(C)C)(C(=O)OC)[C@H]2C1=O	none (no result: Shiga toxin inh, CHX counter, Pf growth 96h, NS1 function inh, Pf growth 48h)
Cc1ccnc(NC(=O)CCC(=O)c2cc(C)sc2C)c1	none (no result: Shiga toxin inh, CHX counter, NS1 function inh)
CC(C)[C@H](Nc1ccc(S(=O)(=O)N2CCOCC2)cc1[N+](=O)[O-])C(=O)OCC(=O)N(C(C)C)C(C)C	Pf growth 96h 5.22µM, Pf growth 48h inconclusive
Cc1ccc(NC2=CC(=O)CC(C)(C)C2)cc1Cl	none
COc1ccc(CCn2c(=N)c(S(=O)(=O)c3ccc(Cl)cc3)cc3c(=O)n4ccccc4nc32)cc1	Pf growth 96h 2.62µM, Pf growth 48h 4.65µM
CCOC(=O)c1c(C)n(Cc2ccc(F)cc2)c2ccc(O)cc12	Pf growth 48h inconclusive
CC1=CSC2=NC(=O)/C(=C/c3cccc(OC(=O)c4ccco4)c3)C(=N)N12	Shiga toxin inh 33.9
C=CCOC(=O)/C(=C\c1cccc2ccccc12)NC(=O)c1ccccc1	CHX counter 36.0, Pf growth 48h inconclusive
O=C(CC1N=C2c3ccccc3N=C(SCc3ccc(F)cc3)N2C1=O)NCc1ccco1 (configuration not stated)	Shiga toxin inh 30, CHX counter 33, Pf growth 96h 13µM, Pf growth 48h 0.74µM
CC(C)C(NC(=O)c1ccco1)C(=O)NCC(c1ccco1)N1CCCCC1 (configuration not stated)	Pf growth 96h 2.08µM, Pf growth 48h inconclusive
CC(C)CNC(=O)c1ccc(NC(=O)c2ccccc2[N+](=O)[O-])cc1	none
CCOC(=O)C1=C(CSc2nc(CC)c(C)cc2C#N)OC(N)=C(C#N)C1c1ccc(OC)cc1 (configuration not stated)	Pf growth 96h inconclusive, Pf growth 48h inconclusive
Nc1cc(-c2ccc(Br)cc2)nc2cc(-c3ccccc3)nn12	Shiga toxin inh 93 (no result: NS1 function inh)
COc1ccc(C2C=C(c3ccccc3)Nc3ncnn32)cc1 (configuration not stated)	Pf growth 48h inconclusive
Cn1c(N)c(C(=O)COC(=O)c2cc(-c3ccco3)nc3ccccc23)c(=O)n(Cc2ccccc2)c1=O	Pf growth 96h 9.3µM, NS1 function inh 14µM, Pf growth 48h inconclusive
O=C(NCCc1ccc(Cl)cc1)c1ccc2nccnc2c1	Shiga toxin inh 67, CHX counter 52
CCn1c(=O)c2c(nc3n2CC(C)CN3CCc2ccccc2)n(C)c1=O (configuration not stated)	Pf growth 96h 8.3µM, Pf growth 48h 12µM
CSc1nc2sc3c(c2c(=O)n1C1CCCCC1)CCN(C)C3	Pf growth 96h inconclusive, Pf growth 48h inconclusive
CCCCNC(=O)CN(c1cccc(Br)c1)S(C)(=O)=O	none
Cc1ccc(C)c(N(CC(=O)NC2CCCC2)S(=O)(=O)c2ccccc2)c1	SARS PLpro yeast inconclusive, Pf growth 96h 13.1µM
O=C(Nc1ccc(Cl)cn1)c1ccc2ccccc2n1	Pf growth 96h inconclusive
O=S(=O)(Nc1nc2ccccc2nc1Cl)c1cccc(C(F)(F)F)c1	none
Cc1nc2ccc(NC(=O)N3CCCCC3)cc2nc1C	none
CCOC(=O)Cn1nnc(-c2ccc(S(C)(=O)=O)cc2)n1	none
O=C(NCCc1ccccc1)C(=S)N1CCCCC1	none
Cc1cc(C)cc(NC(=O)c2ccc3nc[nH]c3c2)c1	Shiga toxin inh 63.5, Pf growth 96h inconclusive, Pf growth 48h inconclusive
CCOc1ccc(-c2nc(C#N)c(N3CCN(Cc4ccccc4)CC3)o2)cc1	none (no result: Pf growth 48h)
Cn1cccc1CNC(=O)Nc1ccccc1	Shiga toxin inh 52, CHX counter 43 (no result: Pf growth 48h)
Cc1cc(C)n2nc(SCCOc3ccccc3F)nc2n1	Shiga toxin inh 114, CHX counter 26 (no result: NS1 function inh)
COc1c(Cl)cc(Cl)cc1CNc1ccc(S(N)(=O)=O)cc1	none
Cc1ccc(S(=O)(=O)Nc2cc(=O)[nH]c(SCC(=O)Nc3cccc(C(F)(F)F)c3)n2)cc1	none
O=C(Nc1nc(-c2ccccn2)cs1)c1cccc(-n2cnnn2)c1	Pf growth 96h 0.93µM, Pf growth 48h 1.2µM
CN1C(=O)CC(c2ccco2)Sc2ccccc21 (configuration not stated)	none
Cn1c(C(=O)N2CCN(c3cccc(C(F)(F)F)c3)CC2)cc2sccc21	Pf growth 96h 9.3µM
C/C(CC(=O)Nc1ccccn1)=N\NC(=O)c1ccc(C)cc1	CHX counter 18
CCc1ccc(CC2S/C(=C(\C#N)C(C)=O)NC2=O)cc1 (configuration not stated)	Pf growth 96h 2.9µM, Pf growth 48h inconclusive
c1ccc(-c2nnc(CN3CCC4(CC3)OCCO4)o2)cc1	Pf growth 96h inconclusive
CN(C)c1ccc(-c2nnn(CC(=O)NCc3ccc4c(c3)OCO4)n2)cc1	CHX counter 28, Pf growth 96h inconclusive (no result: NS1 function inh)
COc1cc(CCC(=O)Nc2ccc(C)c(S(=O)(=O)N3CCCCCC3)c2)cc(OC)c1OC	Pf growth 96h 10µM, Pf growth 48h 12µM (no result: Shiga toxin inh, CHX counter, NS1 function inh)
On1nnc2ccc(C(F)(F)F)cc21	Pf growth 96h inconclusive (no result: NS1 function inh)
